Bioassay records (PubChem)
A selection: hits, their analogues and other compounds. The true share with any hit is near 2.4%.
FEN1 inh – human FEN1 inhibition. P39748. Recombinant FEN1 flap cleavage, fluorescence, 15 min. Potency, µM (highest dose often 114 µM), for the others: at the highest dose activity change, negative = inhibition, most hits filed as inhibitors. actives 0.35% (n = 390,000); also: % is scaled to controls: 0 for no effect and ±100 for the full control effect; nearly all actives have a fitted effect of over 65% in size
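Steps: FEN1 (10 nM) dispensed; compound added by pin tool; 15 min at room temperature; substrate added to 50 nM final; reads at 0 min and 15 min; data normalized and fitted (four-parameter Hill).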
Pol beta inh – DNA polymerase beta (human) inhibition | P06746 | Pol beta primer extension/strand displacement, fluorescence kinetic | Potency, µM (titrated, usually from 114 µM), inactives show at the highest dose activity change, negative = inhibition, most hits filed as inhibitors | actives 1.3% (n = 340,000); also: % is scaled to controls: 0 for no effect and ±100 for the full control effect
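Values derive from four-parameter Hill fits of normalized kinetic data: reads at 0 and 10 min following addition of 50 nM substrate to 10 nM Pol beta preincubated 15 min with compound.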
Pol eta inh – inhibitors of human DNA polymerase eta. recombinant Pol eta, fluorescent DNA replication assay. actives 1.2% (n = 390,000). AID 588591. Potency, µM (doses to about 114 µM), inactives show at the top dose activity change, negative = inhibition, hits mostly inhibitors. Q9Y253; also: % is scaled to controls: 0 for no effect and ±100 for the full control effect
Target sequence (Q9Y253 whole entry, looked up): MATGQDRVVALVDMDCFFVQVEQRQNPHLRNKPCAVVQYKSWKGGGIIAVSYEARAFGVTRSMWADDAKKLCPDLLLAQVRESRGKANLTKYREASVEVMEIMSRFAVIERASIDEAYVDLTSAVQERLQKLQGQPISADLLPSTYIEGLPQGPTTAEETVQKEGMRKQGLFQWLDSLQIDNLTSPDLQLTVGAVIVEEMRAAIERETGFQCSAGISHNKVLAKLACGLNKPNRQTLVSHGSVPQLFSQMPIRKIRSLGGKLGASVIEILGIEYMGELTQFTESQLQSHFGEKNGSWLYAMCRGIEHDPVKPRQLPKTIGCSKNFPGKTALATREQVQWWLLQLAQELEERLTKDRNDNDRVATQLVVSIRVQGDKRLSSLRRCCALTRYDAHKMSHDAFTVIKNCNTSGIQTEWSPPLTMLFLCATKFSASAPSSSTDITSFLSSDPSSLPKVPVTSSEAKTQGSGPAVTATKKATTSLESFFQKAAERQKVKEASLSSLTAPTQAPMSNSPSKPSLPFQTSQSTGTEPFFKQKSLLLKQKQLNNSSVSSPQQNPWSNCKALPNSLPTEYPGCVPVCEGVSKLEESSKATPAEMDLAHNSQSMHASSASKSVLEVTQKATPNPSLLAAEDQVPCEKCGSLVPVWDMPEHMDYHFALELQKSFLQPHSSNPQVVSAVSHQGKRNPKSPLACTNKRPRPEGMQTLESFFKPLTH
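Pol eta (10 nM) was preincubated with compounds for 15 min at room temperature, after which fluorescent replication substrate (50 nM final) was added to start the reaction. Fluorescence was read kinetically at 0 and 10 min.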
WRN helicase inh – WRN helicase (human) inhibition; Q14191; WRN helicase unwinding, fluorescent forked duplex, kinetic; Potency, µM (series often up to 114 µM), for the others: at the top dose activity change, negative = inhibition, actives largely listed as inhibitors; actives 0.46% (n = 360,000); AID 651768; also: % is scaled to controls: 0 for no effect and ±100 for the full control effect; nearly all actives have a fitted effect of over 55% in size
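Kinetic fluorescence helicase assay: unwinding of a quenched forked DNA duplex (100 nM final) with 2 mM ATP final raises red fluorescence (525/598 nm). Compounds sat 15 min at room temperature with 20 nM WRN beforehand.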
POLK inh – blocks human DNA polymerase kappa activity; Q9UBT6; actives 0.53% (n = 400,000); Potency, µM (top dose mostly 107 µM), for the others: at the highest dose activity, negative = inhibition, actives largely listed as inhibitors; purified Pol kappa, fluorescent DNA synthesis assay, 10 min; also: % is scaled to controls: 0 for no effect and ±100 for the full control effect
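Here, compound and 10 nM enzyme are combined for 15 min at room temperature; adding 50 nM substrate (final) starts DNA synthesis, tracked by fluorescence at 0 and 10 min against buffer-only wells.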
POLI inh – DNA polymerase iota (human) inhibition | Q9UNA4 | Pol iota fluorescent replication assay, 10 min | Potency, µM (series often up to 115 µM), inactives show at the top dose activity, negative = inhibition, actives largely listed as inhibitors | actives 1% (n = 390,000) | AID 588590
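Pol iota at 10 nM preincubated 15 min with compounds at room temperature; reaction started with fluorescent substrate, 50 nM final. Fluorescence read kinetically at 0 and 10 min; buffer-only wells as negative control.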
Numbers without * were called inactive; ? = inconclusive; . = no result shown; ! = not confirmed by another sample; [ ] = another dose, or the depositor's remark. Calls follow the shape of the dose curve; as a rule, active = well fitted curve in the direction sought with a large enough effect; inconclusive = small, poorly fitted or top-dose-only effect, or another doubt; inactive = no such curve, though single readings can be large; an effect the other way counts as inactive or inconclusive. Potency is read from the fitted curve at half-maximal effect.

SMILES	FEN1 inh	Pol beta inh	Pol eta inh	WRN helicase inh	POLK inh	POLI inh
Cc1cc2[nH]c(=O)c(=O)[nH]c2cc1S(=O)(=O)N1CCN(c2cccc(C(F)(F)F)c2)CC1	19%	?	3%	-10%	-24%	?
CCOCC	.	.	.	.	17%[60.1 µM]	.
Cc1cc(C)nc(SCC(=O)Nc2ccccc2[N+](=O)[O-])n1	-6%	23%	0%	-5%	-9%	14%
CC(/C=N/Nc1ccc2nncn2n1)=C\c1ccccc1	?	?	79µM*	-4%[11.6 µM]	-5%	-4%
C=CCn1c(COc2ccccc2F)nnc1SCC(=O)NC(=O)NCc1ccco1	-6%	40µM*	?	-18%	?	32µM*
Cc1ccc(-n2c3nc(=O)n(C)c(=O)c-3cc3c(Cl)cccc32)c(C)c1	15%	1%	5%	.	-8%	6%
COc1ccc(/C=N/NC(=O)c2ccc(C)cc2)cc1CN1CCN(c2ccc(F)cc2)CC1	-8%	43%	-8%	2%	-6%	9%
Cc1nc(-c2ccncc2)sc1C(=O)Nc1ccc(Br)cc1	16%	16µM*	-19%	-4%	-7%	42%
CN1C(C(=O)Nc2ccccn2)C(=O)c2sc(Cl)cc2S1(=O)=O (configuration not stated)	.	.	.	.	-10%[60.1 µM]	.
Cc1cc(C(=O)N/N=C/c2ccc(-c3ccccc3Cl)o2)n[nH]1	-7%	10µM*	?	-22%	?	-55%
O=[N+]([O-])c1ccc(NCCc2ccccc2)c(Br)c1	-6%	79µM*	-21%	-7%	-4%	-2%
Cc1ccc(CNC(=O)c2cc3c(=O)n(Cc4ccco4)ccc3nc2C)cc1	11%	0%	-11%	.	0%	?
O=C(CSc1nnnn1-c1ccc(O)cc1)NC1CCCCC1	12%	9%	-25%	-1%[57.1 µM]	-18%	58%
O=C(CSc1nc2ccccc2s1)NC(=O)NCc1ccco1	-12%	22µM*	-7%	-9%	-25%	-13%
CCN(Cc1cccc(S(=O)(=O)O)c1)c1ccc(C(=C2C=CC(=[N+](CC)Cc3cccc(S(=O)(=O)O)c3)C=C2)c2ccc(O)cc2S(=O)(=O)O)cc1	13µM*	.	.	.	2.8µM*	2.2µM*
O=C(NC(=S)Nc1c(Cl)ccc2nsnc12)c1ccco1	-13%	10%	-4%	-18%	-24%	25µM*
O=C(OCc1nnc(-c2ccccc2)o1)c1cccc(S(=O)(=O)N2CCOCC2)c1	-8%	.	-14%	-7%	89µM*	13%
c1ccc(-c2cc3c(-n4cccc4)ncnc3o2)cc1	?	-11%	?	?	?	79µM*
CC(C)C(=O)Nc1cccc(N2CCN(CCCN3C(=O)C4CCCCN4C3=O)CC2)c1 (configuration not stated)	?	.	4%	-15%	-19%	13µM*
O=C(CSc1nc(NS(=O)(=O)c2ccccc2)cc(=O)[nH]1)Nc1ccc(Cl)cc1	-11%	20µM*	-19%	?	45µM*	16µM*
COc1ccc2c(=O)c3c(=O)n(Cc4ccco4)c(-c4ccccc4)nc3oc2c1	-7%	-12%	4%	-8%	-10%	1%
CC(=O)c1ccc2c3c(cccc13)C(=O)N(CCc1ccccc1)C2=O	-15%	32µM*	28µM*	-5%[11.6 µM]	?	?
CN(C)c1ccc(/C=C2\C=Cc3ccccc32)cc1Cl	0%	.	.	.	-15%	8%
Cc1ccc(/C=C2\SC(=S)N(C3CCS(=O)(=O)C3)C2=O)cc1 (configuration not stated)	6%	31%	7%	2%	-11%	45%
CCn1c(=S)[nH]c2scc(-c3cccs3)c2c1=O	14%	-1%	-3%	-15%	-17%	-17%
SMILES	FEN1 inh	Pol beta inh	Pol eta inh	WRN helicase inh	POLK inh	POLI inh
CSc1ccc(C(c2c(C(=O)O)[nH]c3ccccc23)c2c(C(=O)O)[nH]c3ccccc23)cc1	-6%	-27%	79µM*	-8%[11.6 µM]	?	?
COc1cccc(NS(=O)(=O)c2ccc3[nH]cc(C(=O)N(C)Cc4ccco4)c(=O)c3c2)c1	-8%	?	?	-15%	?	79µM*
CSCC[C@H](NC(=O)[C@H](CC(C)C)NC(=O)CNC(=O)[C@H](Cc1ccc(O)cc1)NC(=O)[C@H](Cc1ccccc1)NC(=O)[C@H](CCC(N)=O)NC(=O)[C@H](CCC(N)=O)NC(=O)[C@@H]1CCCN1C(=O)[C@H](CCCCN)NC(=O)[C@@H]1CCCN1C(=O)[C@@H](N)CCCN=C(N)N)C(N)=O	.	.	.	.	13%[60.1 µM]	.
COc1cc2nc(CCc3nc4cc(OC)c(OC)cc4[nH]3)[nH]c2cc1OC	-34%	.	.	.	3.2µM*	2.5µM*
Cc1ccc2ccc3cc(C(=O)Nc4ccc(C)c(F)c4)nc3c2[nH]1	-16%	?	-11%	.	-15%	89µM*
COc1cccc2sc3ccc(NCc4ccc5c(c4)OCO5)cc3c(=O)c12	?	?	-6%	-19%	79µM*	16µM*
Cc1occc1C(=O)N/N=C/C=C/c1ccc(N(C)C)cc1	4%	0%	-14%	0%	5%	20%
CN(C)c1cc2c3ccccc3ccc2c2ccccc12	-33%	.	.	.	-3%	14%
C/C(=N\Nc1ccc(Cl)c(C(=O)O)c1)c1cc2ccccc2o1	3%	16%	-20%	-21%	-3%	99%
COc1cc(NC(=O)c2nnn(CC(=O)Nc3ccccc3)c2N)cc(OC)c1	6%	17%	-8%	.	4%	7%
COc1ccc(NC(=O)COc2ccc(/C=C/c3cc[n+](C)cc3)cc2OC)cc1	-21%	?	-10%	-1%	-17%	?
O=C(Cn1cc(C(=O)c2ccco2)c2ccccc21)Nc1ccccc1	4%	?	-19%	3%	3%	6%
CC1=C(C)CC(C(=O)NC2CCCC2)C(C(=O)O)C1 (configuration not stated)	1%	-11%	-9%	12%	13%	2%
COc1cc(-c2ccc(-[n+]3nc(-c4ccccc4)nn3-c3ccc([N+](=O)[O-])cc3)c(OC)c2)ccc1-[n+]1nc(-c2ccccc2)nn1-c1ccc([N+](=O)[O-])cc1	.	.	.	.	-2%[19.4 µM]	.
NC(=O)CC[C@@H]1NC(=O)[C@H](CO)NC(=O)c2cc([N+](=O)[O-])cc(I)c2NCCC[C@@H](C(N)=O)NC(=O)[C@H](Cc2ccc(O)cc2)NC1=O	-10%	0%	89µM*	-19%	-12%	?
CC(C)(C)c1ccc(S(=O)(=O)/N=C2\C=C(NS(=O)(=O)c3ccccc3)C(=O)c3ccccc32)cc1	?	?	79µM*	?	-12%	?
NC(=O)COC(=O)c1c2c(nc3ccccc13)CCC2	-11%	?	35µM*	-12%	?	?
O=C(O)c1ccc2c(c1)C(=O)/C(=C/c1ccccc1)C2=O	40µM*	-23%	2.8µM*	?	25µM*	?
COc1ccc2oc(=O)c(-c3nnc(NCc4ccco4)s3)cc2c1	?	25µM*	?	?	?	10µM*
